The record followed here is PubChem BioAssay.

“And” between values parts separate entries of the source, which are not always exact repeats. Identical values can stand only once. The source made the active and inactive calls.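 Rule for the calls, unless noted: active = compounds whose cell count with miR-34 switched on is under 0.7 times the count with it off; inactive = the rest.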

The nature of test [1]: compounds altering viability of human ES cells (AID 493140; call rule not given here;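 note: cells exposed to compounds for four days before counting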). The settings on record: human embryonic stem cell survival screen; stronger effect = higher value.
The nature of test [2]: P. berghei load reduction in hepatocytes – cell-based, HepG2, luciferase luminescence, HepG2 viability, primary screen (AID 624349; in the data active = parasite load remaining mostly below about 12%, no sharp cut-off; inactive = mostly above about 10%;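 note: 100% = mean of DMSO negative control wells on the same plate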). The settings on record: P. berghei liver stage in HepG2, luciferase luminescence, concentration not given here; parasite load remaining: stronger effect = lower value; viability: measured here: HepG2 viability without parasites.
A short description of test [3]: Wnt pathway potentiators raising nuclear beta-catenin – imaging, WNT3A-conditioned medium, mouse C2C12, NPC library, primary screen (AID 1117326; in the data active = nuclear beta-catenin stimulation mostly above about 4.2%, no sharp cut-off; inactive = mostly below about 10%). The conditions noted are these: stronger effect = higher value.
The nature of test [4]: stimulators of insulin release from INS-1E, primary screen, cell-based, 5 mM glucose, NPC library (AID 1117329;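 active = compound raises insulin release from rat beta cells at 5 mM glucose, no numeric limit stated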). The conditions noted are these: rat INS-1E insulin secretion, at 10 µM, stronger effect = higher value.
Test [5] can be described thus: growth inhibition of GSK3B-pretreated HCT116 cells – cell-based, CellTiter-Glo, 0.2 to 20 µM (AID 1117336;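 active = compounds lowering colon cancer cell viability after pretreatment blocking the GSK3B kinase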). The settings on record: HCT116 viability after GSK3B inhibitor, at 20 µM, stronger effect = higher value. For orientation: Cellular ATP, detected with luciferase, serves as a proxy for viable cell number.
Test [6] in a line: inhibition of endothelial tube formation, primary screen, imaging, VEGF stimulated, CD31 staining, tube area, NPC library (AID 1117340;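 active = compound that reduces growth-factor-driven endothelial tube area in a mixed cell culture, no cutoff stated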). The conditions noted are these: VEGF-stimulated ADSC/ECFC co-culture, at 10 µM, stronger effect = higher value.
The nature of test [7]: GLP1 release stimulators, primary, NCI-H716, NPC library (AID 1117341;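 active = compound raises GLP1 secretion from the human gut endocrine cells, with no numeric limit stated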). The settings on record: NCI-H716 cells, at 10 µM, stronger effect = higher value.
Test [8] in a line: HCT116 colon cancer cell growth inhibition, primary screen, CellTiter-Glo luminescence, NPC library (AID 1117342;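 active = compounds that lower survival of HCT116 colon cancer cells in the luminescence readout, no numeric limit stated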). The settings on record: at 20 µM (top of the series).
The nature of test [9]: reduced SW480 viability measured with CellTiter-Glo, NPC library, primary (AID 1117343;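 active = compounds that lower viability of the colon cancer cells in the luminescence readout, with no numeric limit stated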). The conditions noted are these: CellTiter-Glo luminescence; at 20 µM (top of the series) unless noted.
The nature of test [10]: NPC library primary testing for decreased DLD-1 cell viability via CellTiter-Glo (AID 1117346;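 active = compounds that lower survival of DLD-1 colon cancer cells in the luminescence readout, no cutoff given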). The settings on record: DLD-1 viability, CellTiter-Glo luminescence; at 20 µM (top of the series).
Test [11] can be described thus: EMT-state selective cytotoxicity in co-culture – imaging, PC-3E GFP, TEM4-18 mCherry, primary screen (AID 1345086;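 active = compounds killing one labelled cell type while sparing the other, by normalised counts and ratio limits, not self-fluorescent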;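 for all read-outs here: cells exposed to compound for 72 h before imaging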;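 for red/green cell ratio (normalised): normalised mesenchymal count divided by normalised epithelial count so high means epithelial killing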). The settings on record: PC-3E GFP / TEM4-18 mCherry co-culture, imaging cell counts, at 1 µM; for red/green cell ratio (normalised): actives lie on both sides, counts scaled to control wells, 1 = unselective.
Test [12] is described as follows: viability loss with induced miR-34 in A549 – imaging, A549 dox-inducible miR-34, nuclei and caspase counts, primary screen (AID 1347080). The settings on record: A549 miR-34 inducible, Hoechst nuclei count, 48 h.
Test [13] can be described thus: MELAS cybrid and Rieske KO viability enhancers – cell-based, MELAS cybrids, Rieske KO mouse fibroblasts, CellTiter-Glo, primary screen (AID 1508586;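 active = mean z-score across replicates of 1.96 or higher in either the MELAS or the Rieske mutant cell line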;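 note: z relative to plate mean and SD of compound and empty wells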). The settings on record: low glucose.
Test [14] addresses NAD(+) hydrolase SARM1 (Homo sapiens) (UniProt Q6SZW1). Kind of test: blocking NAD cleavage by SARM1 SAM-TIR – cell lysate, NAD-Glo luminescence (AID 1508614;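 active = compound whose remaining NAD level is above about 45 nM, limit read from the data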;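 note: higher remaining NAD means stronger inhibition of SARM1 NADase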). The conditions noted are these: SAM-TIR HEK293T lysate NADase, at 1 µM, stronger effect = higher value.
Setting [15] is: measured here: epithelial PC-3E GFP cell survival.
[16] abbreviates: measured here: mesenchymal TEM4-18 mCherry cell survival.
Where [17] appears, read: stronger effect = lower value, cell number ratio, induced over uninduced.
Setting [18] is: measured here: relative caspase fold change +Dox/-Dox.
[19] abbreviates: measured here: total cells with miR-34 induction, stronger effect = lower value.
Where [20] appears, read: measured here: total cells without miR-34 induction.
The mark [21] stands for this setting: MELAS cybrid survival, CellTiter-Glo 48 h, stronger effect = higher value.
Setting [22] is: Rieske KO mouse fibroblast survival, CellTiter-Glo 72 h.

Sequence of NAD(+) hydrolase SARM1 (Homo sapiens) (Q6SZW1 whole entry, looked up): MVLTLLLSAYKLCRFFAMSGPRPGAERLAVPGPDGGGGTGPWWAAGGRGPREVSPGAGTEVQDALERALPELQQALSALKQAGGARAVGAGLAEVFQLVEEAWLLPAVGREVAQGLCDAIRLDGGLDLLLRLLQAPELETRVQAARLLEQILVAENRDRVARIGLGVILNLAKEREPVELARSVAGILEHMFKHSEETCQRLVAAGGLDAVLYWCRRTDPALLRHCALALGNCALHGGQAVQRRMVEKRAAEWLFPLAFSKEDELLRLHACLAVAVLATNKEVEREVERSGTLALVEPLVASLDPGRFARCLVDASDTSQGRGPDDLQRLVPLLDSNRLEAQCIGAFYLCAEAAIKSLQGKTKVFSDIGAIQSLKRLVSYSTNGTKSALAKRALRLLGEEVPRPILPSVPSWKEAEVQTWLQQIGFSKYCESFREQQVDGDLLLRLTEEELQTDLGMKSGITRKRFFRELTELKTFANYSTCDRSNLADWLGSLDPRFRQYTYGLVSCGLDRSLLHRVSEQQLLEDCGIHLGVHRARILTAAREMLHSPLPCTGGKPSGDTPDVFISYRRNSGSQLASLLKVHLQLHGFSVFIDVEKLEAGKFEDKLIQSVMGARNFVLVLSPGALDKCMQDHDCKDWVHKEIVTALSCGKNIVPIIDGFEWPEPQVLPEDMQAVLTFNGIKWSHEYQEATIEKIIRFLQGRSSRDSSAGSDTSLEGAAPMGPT

A word on the viability: it is a read-out of living cells in per cent, often relative to untreated cells. On to `CC(=O)CC(c1ccc([N+](=O)[O-])cc1)c1c(O)c2ccccc2oc1=O` (stereo not given), for which the survival in test [1] is 21.3 (inactive). Also, in [2], the parasite load remaining is 45.5% (inactive) and 55% (inactive). Moreover, the viability in [2] was 108% and 91.9%. Besides, the nuclear beta-catenin stimulation in [3] (at 10 µM) was -1.1% (inactive); in [3] (stimulation, at 2 µM), -1.3%. Moreover, the insulin secretion stimulation in test [4] was 0.6% (inactive). For the same compound, the viability decrease in [5] is -2.5% (inactive). Moreover, the tube area decrease in test [6] was -40.9% (inactive). Further, the GLP1 secretion stimulation in test [7] is -5.1% (inactive). The inhibition of viability in test [8] was 4.3% (inactive). In addition, the viability decrease (inhibition) was 21.6% (inactive) in test [9] and 4.6% (inactive) in test [10]. For the same compound, in test [11], the red/green cell ratio (normalised) was 0.82 (inactive). Further, the normalised cell number in test [11] (setting [15]) was found to be 1.28; in test [11] (setting [16]), 1.05. Besides, the values for the fold change in test [12] (setting [17]) and in [12] (setting [18]) were 0.921 (inactive) and 1.68, respectively. Also, the cell count is 7660 in test [12] (setting [19]) and 8320 in [12] (setting [20]). For the same compound, the z-score in test [13] (setting [21]) is 0.273 (inactive); in test [13] (setting [22]), 0.192. The remaining NAD in test [14] is 10 nM (inactive).

Consider `CN(C(=O)CN(CCO)CC(=O)N(C)C(C)(C)Cc1ccccc1)C(C)(C)Cc1ccccc1`, for which the survival in [1] was 8.83 (inactive). The nuclear beta-catenin stimulation in [3] (at 10 µM) was 9.4% (inactive); in [3] (stimulation, at 2 µM), 3.2%. Also, the insulin secretion stimulation in [4] is 1.4% (inactive). Further, the viability decrease in test [5] was -33.9% (inactive). The tube area decrease in test [6] is 2.2% (inactive). The GLP1 secretion stimulation in test [7] was 107% (active). In [8], the inhibition of viability is 59.3% (active). Besides, the viability decrease (inhibition) in test [9] is 124% (active); in test [10] it was 104% (active). The red/green cell ratio (normalised) in [11] is 1.14 (inactive). Besides, the normalised cell number in [11] (setting [15]) amounted to 1.13; in [11] (setting [16]) it was 1.29. Further, the fold change is 0.876 (inactive) and 0.908 (inactive) in [12] (setting [17]); 1.3 and 4.08 in [12] (setting [18]). Further, the cell count is 7940 and 11300 in test [12] (setting [19]); 9070 and 12400 in test [12] (setting [20]). In addition, the z-score is 0.165 (inactive) in test [13] (setting [21]) and -0.15 in test [13] (setting [22]). In test [14], the remaining NAD is 10 nM (inactive).

In the case of `C[C@@H](O)[C@H]1C(=O)N2C(C(=O)O)=C(SCCN=CN)C[C@H]12`, the survival in test [1] is 8.25 (inactive). Further, in [2], the parasite load remaining is 97.9% (inactive) and 82.7% (inactive) and 21.5% (inactive). For the same compound, the viability in test [2] was 121% and 75.9% and 75.5%. Also, the nuclear beta-catenin stimulation is 0.4% (inactive) in test [3] (at 10 µM) and 4% in [3] (stimulation, at 2 µM). The insulin secretion stimulation in test [4] was -0.5% (inactive). The viability decrease in test [5] was 6.7% (inactive). In addition, the tube area decrease in [6] was 8.2% (inactive). Moreover, the GLP1 secretion stimulation in test [7] is -1.8% (inactive). Also, in [8], the inhibition of viability is 1.15% (inactive). The viability decrease (inhibition) was -18.3% (inactive) in test [9] and 2% (inactive) in test [10]. The red/green cell ratio (normalised) in [11] is 0.95 (inactive). Besides, the figures for the normalised cell number in [11] (setting [15]) and in test [11] (setting [16]) were 1.17 and 1.11, respectively. The fold change in [12] (setting [17]) is 1.02 (inactive) and 0.837 (inactive) and 0.836 (inactive); in [12] (setting [18]) it was 2.4 and 1.6 and 1.5. Besides, the cell count in test [12] (setting [19]) was 10800 and 9100 and 8570; in test [12] (setting [20]), 10500 and 10900 and 10300. In addition, the z-score was 0.502 (inactive) and 0.0491 (inactive) in test [13] (setting [21]); -0.015 and -0.95 in test [13] (setting [22]). Besides, the remaining NAD in test [14] was 10 nM (inactive).

For the compound `CC(C)(C)C(=O)C(Oc1ccc(Cl)cc1)n1ccnc1` (stereo not given), the parasite load remaining in test [2] was 15% (inactive). Moreover, the viability in test [2] turned out to be 70%. The nuclear beta-catenin stimulation in test [3] (at 10 µM) is 2.6% (inactive); in test [3] (stimulation, at 2 µM), 1.9%. Also, the insulin secretion stimulation in [4] was 2.5% (inactive). The viability decrease in [5] is 6.3% (inactive). Further, the tube area decrease in test [6] is 11.3% (inactive). Further, the GLP1 secretion stimulation in test [7] is 7.4% (inactive). Besides, the inhibition of viability in test [8] is 34.8% (inactive). Also, the viability decrease (inhibition) is 27.1% (inactive) in test [9] and 44.1% (inactive) in [10]. Moreover, the red/green cell ratio (normalised) in [11] is 0.92 (inactive). Besides, the normalised cell number in test [11] (setting [15]) was 0.94; in [11] (setting [16]), 0.86. Also, the fold change is 0.911 (inactive) and 0.872 (inactive) in test [12] (setting [17]); 1.11 and 1.1 in test [12] (setting [18]). Moreover, the cell count in [12] (setting [19]) is 8350 and 8730; in test [12] (setting [20]), 9170 and 10000. For the same compound, the z-score in [13] (setting [21]) was -0.118 (inactive) and 0.2 (inactive); in test [13] (setting [22]), -0.278 and -0.284. Further, in [14], the remaining NAD was 10 nM (inactive).
